Only some compounds are listed: those with a hit (about 2.8% of all), similar ones and a draw of the others.
PAFAH1B2 FP inh – PAFAH1B2 (human) inhibition. P68402. recombinant PAFAH1B2, FP-rhodamine activity probe, fluorescence polarization. inhibition, % at 3.39 µM. actives 1.2% (n = 340,000). AID 492953;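 active means inhibition above the mean of all tested compounds plus 3 SD, cut at about 24% in these data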
PAFAH1B3 inh – PAFAH1B3 (human) inhibition; Q15102; AID 492972; inhibition, % at 3.39 µM; recombinant PAFAH1B3, FP-rhodamine probe, fluorescence polarization; actives 0.28% (n = 340,000);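 active means inhibition above the screen-wide average of all tested compounds plus 3 SD, cut at about 25% in these data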
PAFAH2 FP inh – inhibitors of human PAFAH2; Q99487; recombinant PAFAH2, FP-rhodamine activity probe, fluorescence polarization; inhibition, % at 3.39 µM; actives 0.99% (n = 340,000);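 active means inhibition above the mean over all tested compounds plus 3 SD, cut at about 30% in these data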;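 further: inhibitors block probe labeling of enzyme so polarization drops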
HTRA1 inh – inhibitors of human serine peptidase HTRA1; recombinant HTRA1, FP-rhodamine activity-based probe, fluorescence polarization; AID 504803; Q92743; actives 0.5% (n = 340,000); inhibition, % at 5.96 µM; in the data active means inhibition above about 36%
pPAFAH inh – inhibitors of human plasma PAF acetylhydrolase (pPAFAH); recombinant pPAFAH, FP-rhodamine probe fluorescence polarization; actives 1.5% (n = 330,000); AID 463082; inhibition, % at 3.39 µM;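 active means inhibition above the mean inhibition across the screen plus 3 SD, cut at about 25% in these data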;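 further: inhibitors block binding of the rhodamine activity-based probe so polarization drops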
Target sequence (Q13093 whole entry, looked up): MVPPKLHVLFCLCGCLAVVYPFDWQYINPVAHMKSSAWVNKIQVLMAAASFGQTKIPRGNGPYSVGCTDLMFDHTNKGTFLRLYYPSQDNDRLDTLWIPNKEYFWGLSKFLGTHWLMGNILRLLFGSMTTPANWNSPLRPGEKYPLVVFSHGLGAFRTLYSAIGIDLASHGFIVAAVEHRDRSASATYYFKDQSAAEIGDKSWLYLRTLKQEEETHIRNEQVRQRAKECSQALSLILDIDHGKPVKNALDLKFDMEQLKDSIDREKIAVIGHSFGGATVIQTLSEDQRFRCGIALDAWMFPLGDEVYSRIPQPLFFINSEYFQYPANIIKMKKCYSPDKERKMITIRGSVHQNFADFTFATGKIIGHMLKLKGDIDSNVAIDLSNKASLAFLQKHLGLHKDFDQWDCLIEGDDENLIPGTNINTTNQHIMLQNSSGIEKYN
DAGLB inh – blocks human DAGLB lipase activity; inhibition, % at 5.17 µM; HEK293T DAGLB membrane lysate, EnzChek fluorogenic substrate; AID 504411; actives 0.059% (n = 340,000); Q8NCG7; in the data active means inhibition above about 34%
Large screens that a line does not name were inactive.

CCc1ccccc1NC(=S)NCCSc1ccc(Cl)cc1	PAFAH1B2 FP inh 36.7, pPAFAH inh 30.7
Cc1cc(NCCN2CCOCC2)n2nc(C)c(-c3ccc(Cl)cc3)c2n1	pPAFAH inh 28
N#Cc1c(SCC(=O)Nc2ccc(C(F)(F)F)cc2)sc2c(O)cc(=O)[nH]c12	pPAFAH inh 25
O=C(CNC(=S)N(CCCN1CCOCC1)Cc1cccs1)NCCCN1CCOCC1	none
Cc1nc2ccc(S(=O)(=O)NCC(=O)NCc3ccc(Cl)cc3)cc2s1	PAFAH1B2 FP inh 25.2
CCn1c(SCC(=O)NCC2CCCO2)nnc1-c1ccc(S(=O)(=O)N2CCN(C)CC2)cc1 (stereo not drawn)	none
O=C(CNc1cccc(F)c1)Nc1cccc(S(=O)(=O)N2CCCCC2)c1	none (no result: pPAFAH inh)
Cc1cccc(/C=C2/Sc3ccc(C(=O)NCCCN4CCOCC4)cc3NC2=O)c1	pPAFAH inh 26.5
CCOC(=O)Nc1csnn1	none (no result: pPAFAH inh)
COc1ccc(C(=O)NC(=S)NCc2ccccc2)cc1OC	pPAFAH inh 30.3
O=S(=O)(SC1=NCCN1)c1ccccc1	none (no result: pPAFAH inh)
CCN(C(=O)Cn1c(=O)oc2ccccc21)c1ccc(C)c(C)c1	none
COC(=O)c1ccc(OC(=O)c2ccco2)cc1	none
Cc1cc(N)ccc1N1CCCC1	HTRA1 inh 81.5, pPAFAH inh 26.1
O=[N+]([O-])c1ccc(NN=Cc2cccc([N+](=O)[O-])c2)cc1	none (no result: pPAFAH inh)
[O-][n+]1onc2c1CCC(=N/O)/C2=N\Nc1ccccc1	pPAFAH inh 41 (no result: PAFAH1B2 FP inh, PAFAH1B3 inh, PAFAH2 FP inh, HTRA1 inh, DAGLB inh)
CSc1nc(NCCOCCO)c2sc3nc(-c4ccco4)c4c(c3c2n1)CCC4	pPAFAH inh 29
Cc1noc(NS(=O)(=O)c2ccc(NC(=O)Nc3ccc(Cl)c(Cl)c3)cc2)c1C	pPAFAH inh 25
Cn1c(SCc2ccccc2)nccc1=O	none (no result: pPAFAH inh)
N#CC1=C(N)S[C@H](C(=O)C23CC4CC(CC(C4)C2)C3)[C@H]1c1ccncc1	PAFAH1B2 FP inh 28.4
O=C(COC(=O)c1ccc(Br)o1)NCc1cccs1	none
Oc1ccccc1C1NN=C(c2ccccc2)S1 (stereo not drawn)	PAFAH2 FP inh 49.5
CC1=C(C(=O)OC2CCCCC2)C(c2ccccc2Br)NC(=O)N1 (stereo not drawn)	none
O=c1[nH]c(C2CCCN(S(=O)(=O)c3cccc(Cl)c3)C2)nc2c1nnn2Cc1ccc2c(c1)OCCO2 (stereo not drawn)	none
COc1ccc(C(=O)N2CCNC(=O)C2)cc1S(=O)(=O)Nc1ccc(Br)cc1	pPAFAH inh 34
COc1ccc(CC(=O)NNC(=O)c2nn(Cc3ccccc3)c(=O)c3ccccc23)cc1OC	none
NNC(=S)NC1CCCCCCCCCCC1	PAFAH1B2 FP inh 55
O=C(Nc1nnc(CCc2ccccc2)s1)c1cccc(F)c1	PAFAH1B2 FP inh 25
COc1ccc(C(=O)N2CCCCC2)cc1S(=O)(=O)Nc1ccccc1	pPAFAH inh 33
C#CCNc1cc(-c2ccccc2)nc2ncnn12	none
O=C(O)CCCN1C(=O)/C(=C\c2ccco2)SC1=S	none (no result: pPAFAH inh)
CN(C(=O)CCCN1C(=O)c2ccccc2C1=O)C1CCCCC1	none
O=C(CS(=O)(=O)c1cn(CC(=O)N2CCCC2)c2ccccc12)Nc1ccccc1F	none
O=C(NCC1CCCO1)C(=O)N/N=C/c1ccc(OCc2ccccc2Cl)cc1 (stereo not drawn)	pPAFAH inh 30
O=c1[nH]c(C2CCN(S(=O)(=O)c3ccccc3F)CC2)nc2c1nnn2Cc1ccc(OC(F)(F)F)cc1	PAFAH1B2 FP inh 26
COc1ccc(NC(=O)N2CCCC(c3nc(-c4ccc(OC)cc4)no3)C2)cc1 (stereo not drawn)	none
O=C(COC(=O)COc1ccc(Cl)cc1)NCCCc1ccccc1	PAFAH1B2 FP inh 29.4
CC1CN(C(=O)c2ccc(NS(=O)(=O)c3ccc(F)cc3)cc2)CC(C)O1 (stereo not drawn)	none
CN(C)c1cccc(C(=O)Nc2cccc(F)c2)c1	none
Cc1ccc(C(=O)N/N=C/c2cn(Cc3ccccc3)c3ccccc23)cn1	none
Cc1ccc(CSCCNS(=O)(=O)c2ccc([N+](=O)[O-])cc2)cc1	PAFAH1B2 FP inh 25.0
Cc1cccc(OCCn2cc(/C=N/NC(=O)c3ccncc3)c3ccccc32)c1	pPAFAH inh 27.6
CCCCN1C(=O)/C(=C2/Sc3ccccc3N2C)S/C1=N\c1ncn[nH]1	none
CN1CCN(C2=C(NS(=O)(=O)c3ccccc3)C(=O)c3ccccc3C2=O)CC1	none
C=C1C(=O)[C@@]23[C@H](O)C[C@@H]4C(C)(C)CC[C@H](O)[C@@]4(C)[C@@H]2CC[C@@H]1[C@H]3O	PAFAH1B2 FP inh 86
O=C(O)CN1C(=O)C(=O)N(Cc2ccc(Cl)cc2Cl)C1=O	PAFAH1B2 FP inh 25
COc1cc(NC(=O)COc2cccc3c2OC(C)(C)C3)cc(OC)c1OC	none
Cc1ccc(NC(=S)NCCSc2ccc(Cl)cc2)c(C)c1	none
O=[N+]([O-])c1ccc(C=Nc2ccc(Cl)c([N+](=O)[O-])c2)s1	PAFAH2 FP inh 60.1 (no result: pPAFAH inh)
COc1cc(NC(=O)CSc2nc3ccccc3cc2C)c(C(=O)O)cc1OC	none
N#C/C(=C(/O)COC(=O)c1ccc(C#N)cc1)c1nc2ccccc2s1	pPAFAH inh 25.4
CCCNC(=O)c1ccc(C)c(NC(=O)C2=C(C)OCCS2)c1	none
CCC1=NN2C(=N)/C(=C\c3cccn3-c3ccc(Cl)cc3)C(=O)N=C2S1	PAFAH1B2 FP inh 42
CSCc1ccc(C(=O)OCC(=O)NC2CCCC2)o1	none (no result: PAFAH1B2 FP inh, PAFAH1B3 inh, PAFAH2 FP inh, pPAFAH inh)
O=C(COC(=O)CC1CC2CCC1C2)Nc1ccccc1Cl (stereo not drawn)	PAFAH2 FP inh 44.6, pPAFAH inh 28.4
O=C(NNC(=O)c1cc(Cl)ccc1O)c1cccc(S(=O)(=O)N2CCOCC2)c1	none
O=C(COC(=O)c1ccc(Br)o1)NC1CCCCC1	none
O=C(O)c1ccc(Cn2cnc3scc(-c4ccccc4)c3c2=O)cc1	PAFAH1B2 FP inh 26
O=c1[nH]c2cc(Cl)ccc2c(O)c1-c1cccc(Oc2ccccc2)c1	PAFAH1B2 FP inh 31.6
Cc1cc(/C=N/n2cnnc2)c(C)n1-c1ccc(OCc2ccccc2F)cc1	pPAFAH inh 27
COC(=O)c1ccc(C(=O)N2CCCC(Nc3ccc(C(C)C)cc3)C2)nc1 (stereo not drawn)	PAFAH1B2 FP inh 25
